# Assay outcomes (PubChem BioAssay)
# M1 ag parental: counter-screen for M1 agonists: effect in parental CHO-K1 cells; Fluo-8 calcium fluorescence; scaled to maximal ATP response, vehicle zero; AID 602248; activation, % at 3 µM; 360,000 tested, 0.48% active; in the data active means activation above about 15%;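 further: untransfected CHO-K1 host cells lacking M1 receptor as counterscreen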
# CHRM1 antagonist: human CHRM1 antagonism; P11229; CHO-K1 hM1, Fluo-8 calcium fluorescence, ACh EC80 antagonist; inhibition, % at 3 µM; 360,000 tested, 1.3% active;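 active means percent inhibition above its own plate's cutoff, namely the mean of that plate's compound wells plus 3 SD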;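 further: peak over basal fluorescence ratio during 140 s after agonist addition; 0% = ACh EC80 plus DMSO and 100% = DMSO alone without agonist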
# Target sequence (P11229 whole entry, looked up): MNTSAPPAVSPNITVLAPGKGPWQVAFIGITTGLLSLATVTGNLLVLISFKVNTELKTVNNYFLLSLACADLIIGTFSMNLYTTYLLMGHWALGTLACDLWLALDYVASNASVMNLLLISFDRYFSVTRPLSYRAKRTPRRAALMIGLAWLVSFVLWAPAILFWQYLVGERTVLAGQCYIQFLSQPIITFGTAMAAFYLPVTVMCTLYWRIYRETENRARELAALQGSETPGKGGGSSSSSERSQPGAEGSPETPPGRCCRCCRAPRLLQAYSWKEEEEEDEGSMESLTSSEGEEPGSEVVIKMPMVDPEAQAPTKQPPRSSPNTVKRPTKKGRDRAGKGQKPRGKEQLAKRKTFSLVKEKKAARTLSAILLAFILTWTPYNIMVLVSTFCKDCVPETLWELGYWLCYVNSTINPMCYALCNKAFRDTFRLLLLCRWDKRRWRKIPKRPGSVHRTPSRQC
# M1 PAM: potentiates human M1 receptor response to acetylcholine; P11229; CHO-K1 hM1, Fluo-8 calcium fluorescence, ACh EC20; 0% = ACh EC20, 100% = maximal ACh; activation, % at 3 µM; 360,000 tested, 0.088% active; AID 588819; in the data active means activation above about 19%, passing the limit was not always enough
# M1 ag: human M1 muscarinic receptor agonism. CHO-K1 hM1, Fluo-8 calcium fluorescence, agonist mode; 0% DMSO, 100% acetylcholine EC100. activation, % at 3 µM. 360,000 tested, 0.33% active;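 active means activation above the run's mean compound activation plus 3 SD, cut at about 16% in these data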;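 further: peak over basal fluorescence ratio within a 140 s kinetic read after compound addition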
# CHO-K1 Ca antag: counter-screen for M1 antagonists: effect in parental CHO-K1 cells. 360,000 tested, 0.6% active. AID 602250. ATP-induced calcium, Fluo-8 fluorescence. inhibition, % at 3 µM;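 active means inhibition above a per-plate cutoff, the plate's mean sample inhibition plus 3 SD, cut at about 24% in these data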;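 further: 0% = DMSO plus EC80 ATP and 100% = DMSO alone without ATP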
# CHO-K1 Ca PAM: nonselective activator or artifact in parental CHO-K1 calcium assay; ATP EC20, Fluo-8 calcium fluorescence; 0% at ATP EC20, 100% at ATP max; 360,000 tested, 0.02% active; activation, % at 3 µM;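 active means activation above the run cutoff, the mean activation of all test compounds plus 3 SD, cut at about 40% in these data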;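 further: peak over basal fluorescence ratio in a 140 s read after ATP addition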
# Starred values were filed as active, the others as inactive. Only some compounds are listed: those with a hit (about 2.3% of all), similar ones and a draw of the others.
SMILES,M1 ag parental,CHRM1 antagonist,M1 PAM,M1 ag,CHO-K1 Ca antag,CHO-K1 Ca PAM
Cc1ccc(NC(=O)C2(C)CCN2Cc2csc3ccccc23)cc1 (centres undefined),0,45*,-29,-9,-4,15
C=CCc1ccccc1OCC(O)CN1CCN(c2ccc(C)cc2)CC1 (centres undefined),0,7,-7,-2,-15,0
Cc1ccc(/C=C/C(=O)O)cc1S(=O)(=O)N1CCCCC1,1,40*,24*,0,-2,-9
CC(=O)C1CCC2C3CC(C)=C4CC(O)CCC4(C)C3CCC12C (centres undefined),-1,1,1,-2,3,-10
CCN1CCc2c(sc(NC(=O)Nc3ccc(Cl)c(Cl)c3)c2C(N)=O)C1,95*,63*,-19,114*,59*,-10
CN1CC(=O)N2C(c3ccc(Cl)cc3)c3[nH]c4ccccc4c3C[C@H]2C1=O (some centres undefined),24*,0,0,-3,9,19
COc1cc(C(=O)NNC(=O)/C=C/c2ccccc2)cc(OC)c1OC,0,-13,7,-2,14,-20
NC(=O)c1ccc(NC(=O)COc2coc(CN3CCc4ccccc4C3)cc2=O)cc1,16*,-10,8,-1,7,2
CC(NC(=O)COC(=O)Cc1ccsc1)c1ccccc1 (centres undefined),18*,-10,11,-5,2,16
CC1(C)CC(=O)c2c(O)cc(OCC(=O)Nc3ccc(S(N)(=O)=O)cc3)cc2O1,3,-8,1,-5,3,7
CCCN(CCC)CCCOC(=O)c1ccc(Cl)cc1Cl,2,68*,-21,-4,-10,19
COc1ccc(S(=O)(=O)NCC2CCCN(Cc3ccc(OC)cc3F)C2)cc1 (centres undefined),1,-3,2,-14,-15,23
COc1ccc(CNS(=O)(=O)NCc2ccc(C)cc2)cc1OC,19*,7,1,-4,15,3
Cc1cc(S(=O)(=O)N2CCN(c3ccccc3F)CC2)ccc1-n1cnnn1,18*,-1,-1,-3,1,8
CCc1nc2c(OCc3ccc(Cl)cc3Cl)cccn2c1N(C)C(C)=O,1,-13,1,-8,3,-2
COc1ccccc1OC(C)C(=O)Nc1nc(-c2ccc(S(=O)(=O)N3CCOCC3)cc2)cs1 (centres undefined),3,9,-1,2,-1,24
CCOc1cc(N2CCOCC2)c(OCC)cc1NS(=O)(=O)c1ccc2c(c1)CC(=O)N2,0,-14,6,-2,-3,1
COc1ccc2cc(C#N)c(SCC(=O)NNC(=O)Cc3ccccc3)nc2c1,0,-1,1,-5,-2,15
CCCC[C@@H]1CNCCN1CCc1cc(C(F)(F)F)cc(C(F)(F)F)c1,0,34*,-27,-12,-6,10
CCC(C)NC(=O)C1(O)c2ccccc2NC(=O)N1c1ccc(C)c(C)c1 (centres undefined),5,9,-6,-4,0,3
C(=C\c1ccccc1)/CN1CCN(C(c2cc3ccccc3o2)c2nnnn2Cc2ccccc2)CC1 (centres undefined),0,9,-11,-4,1,-9
CCOC(=O)C1(C)CCN1C(=O)c1ccccc1Br (centres undefined),0,-10,7,-3,-5,9
S=C1NC2=C(CCCC2=C2SCCS2)C(c2ccccc2)N1 (centres undefined),5,19,-19,-3,25*,-10
Cc1ccc2c(c1)N(CC(=O)NC1CCCCCC1)C(=O)c1cccnc1O2,0,-8,5,-3,-20,16
OC(CCN1CCCCC1)(c1ccccc1)C1C[C@@H]2C=C[C@H]1C2 (some centres undefined),0,99*,-26,-9,-1,12
SMILES,M1 ag parental,CHRM1 antagonist,M1 PAM,M1 ag,CHO-K1 Ca antag,CHO-K1 Ca PAM
CC(C)C[C@@H](CN1CCC[C@@H]1CN1C(=S)NC[C@@H]1Cc1ccc(O)cc1)N1C[C@H](Cc2ccc(O)cc2)N(CCc2ccccc2)C1=S,0,-9,3,-7,5,11
Cc1ccccc1NC(=O)NCCCN1CCN(C2CCCCC2)CC1,0,-10,-4,-2,-4,15
CC(C)C[C@H]1CN=C(N(C)C)N1CCc1cccc(F)c1,0,6,-4,-13,-15,-12
O=C(CN1CCCCC1)NC1CCc2cc3c(cc21)CCC3 (centres undefined),-1,1,-1,-8,27*,-30
C[C@H](CO)N1C[C@H](C)[C@@H](CN(C)Cc2ccc(O)cc2)OCc2cnnn2CCCC1=O,0,-8,0,-7,2,-6
Cc1cccc(S(=O)(=O)NC(=O)C2(C)CCN2C(=O)c2ccc(C3CCCCC3)cc2)c1 (centres undefined),0,-10,10,0,4,2
COc1ccc(CNc2ncnc3sccc23)cc1OC,16*,-1,-4,3,9,-4
CC(C)C[C@H]1CNC(=O)C(=O)N1CC1CCN(CC2CCC(C)CC2)CC1 (some centres undefined),0,39*,-19,-11,22,-8
CCN(CC)c1ccc(C(=O)NNC(=O)CCNC(=O)c2ccccc2)cc1,1,-11,12,-2,-7,22
CC(C)n1nnnc1SCC(=O)NC1CCCC1,2,-11,11,-4,-10,12
CCN1CCCC1CNC(=O)c1ccc(Sc2ccccc2Cl)c([N+](=O)[O-])c1 (centres undefined),1,99*,-26,-8,0,-10
COc1ccc(NC(=O)Cn2c(NCC(C)O)nc3ccccc32)cc1Cl (centres undefined),0,11,-13,-3,-9,0
CCOC(=O)C1=CCN(S(=O)(=O)c2ccc(C)cc2)C1c1cccc(Br)c1 (centres undefined),0,11,-5,-7,29*,-9
O=C(CNC(=O)c1cc(Cl)cc([N+](=O)[O-])c1)NC1CC1,1,-6,1,0,2,-6
CCOC(=O)C1CCCN(C(=O)c2ccc(-c3ccc([N+](=O)[O-])cc3)o2)C1 (centres undefined),1,19,-12,39*,17,-22
COc1ccc(C(=O)NC(C(=O)OCC(=O)Nc2sccc2C(N)=O)C(C)C)cc1 (centres undefined),7,11,-1,2,1,-13
O=C(CCc1ccccc1)NC1(Cc2ccccc2)CCN(CCc2cccs2)C1=O (centres undefined),4,-4,-1,-6,-14,17
Cc1ccc(NC(=O)COc2ccc(N(C)C(=O)C(C)(C)C)cc2)cc1S(=O)(=O)N1CCCCC1,16*,53*,-17,2,29*,-22
COC(=O)C1CCCCN1C(=O)c1cc(COc2cccc3cccnc23)on1 (centres undefined),2,-14,12,-3,9,5
C[C@H](CO)N1C[C@H](C)[C@@H](CN(C)S(=O)(=O)c2ccccc2)Oc2ccc(NC(=O)NC3CCCCC3)cc2C1=O,0,39*,-31,-11,7,-11
CC1=C(C)/C(=N\OS(=O)(=O)c2ccccc2)C=CC1=O,9,21*,-9,8,37*,-3
CC1CCN(CCCCOc2ccc(C(C)(C)C)cc2)CC1,9,60*,-29,-6,1,-5
